In the library only some 3% were active in any assay of this set; here they are far more common.
Coupling enz: counter-screen for Giardia aldolase inhibitors: coupling enzyme system. 290,000 compounds, 0.67% hits. activity change, negative = inhibition, % at 58.2 µM, hits read low. coupling enzyme system counterscreen, AmpLite Red fluorescence; in the data active means activity change below about -30%
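Compounds tested against the coupling enzymes alone at 57.5 uM final; readout was AmpLite Red fluorescence (525/598 nm) after 20 min at RT.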
Tau fibril FP: blocks human tau fibril formation measured by polarization | K18 P301L tau heparin fibrillization, Alexa594 FP, 6 h | Potency, µM (series often up to 57.7 µM), actives largely listed as inhibitors | 280,000 compounds, 0.39% hits; further: nearly all actives have a fitted effect of over 55% in size
Target sequence (P10636 561-689 P618L limits assumed): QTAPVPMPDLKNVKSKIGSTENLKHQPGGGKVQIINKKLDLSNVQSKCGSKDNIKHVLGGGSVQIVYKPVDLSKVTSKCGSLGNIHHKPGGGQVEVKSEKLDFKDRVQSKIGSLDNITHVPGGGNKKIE
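Human tau K18 […] P301L fragment, 15 uM unlabeled plus 0.24 uM Alexa 594-labeled tau (final), with compound and 20 uM heparin in 100 mM sodium acetate pH 7; 6 hr at 37 C, then Alexa 594 FP read.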
Tau ThT inhib: tau fibrillization inhibition (ThT binding). P10636. recombinant tau K18 P301L, heparin-induced fibrillization, ThT fluorescence. Potency, µM (top dose mostly 57.4 µM), usual class: inhibitors. 270,000 compounds, 2.1% hits. AID 1460; further: nearly all actives have a fitted effect of over 55% in size
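In this qHTS, human K18 P301L tau is incubated with compound and heparin for 6 hr at 37 C, and Thioflavin T fluorescence then reports fibril load.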
KDM4E inh: blocks human JMJD2E demethylase activity; Potency, µM (top dose mostly 57.1 µM), hits mostly inhibitors; 230,000 compounds, 1.6% hits; B2RXH2; JMJD2E catalytic domain, FDH-coupled NADH fluorescence (FDH is formaldehyde dehydrogenase); further: nearly all actives have a fitted effect of over 50% in size
Target sequence (B2RXH2 1-337 limits assumed): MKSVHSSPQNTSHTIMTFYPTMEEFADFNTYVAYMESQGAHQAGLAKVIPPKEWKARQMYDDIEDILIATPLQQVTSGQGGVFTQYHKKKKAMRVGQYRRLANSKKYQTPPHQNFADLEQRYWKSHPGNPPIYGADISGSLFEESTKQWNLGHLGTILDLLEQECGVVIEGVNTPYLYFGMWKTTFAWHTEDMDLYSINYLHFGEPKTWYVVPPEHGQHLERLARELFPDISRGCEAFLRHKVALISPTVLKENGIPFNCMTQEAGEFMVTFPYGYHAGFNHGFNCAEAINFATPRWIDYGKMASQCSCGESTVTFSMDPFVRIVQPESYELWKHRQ
Tau fluor counter: counter-screen for tau fibril formation inhibitors; tau K18 P301L (four-repeat tau fragment) Alexa594 fluorescence, heparin fibrillization; Potency, µM (doses to about 57.7 µM); 280,000 compounds, 0.93% hits; AID 1463; further: nearly all actives have a fitted effect of over 55% in size
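Human K18 P301L tau (15 uM unlabeled plus 0.24 uM Alexa 594-labeled, final) in 100 mM sodium acetate pH 7 was mixed with compound and 20 uM heparin and incubated 6 hr at 37 C.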
Of the large screens only hits and unclear results are named; the others gave an inactive call; ! = not active in a repeat; [ ] = remark or other dose. Unless noted, the call rests on the fitted dose curve; in most records, active means well fitted curve in the direction sought with a large enough effect; inconclusive means small, poorly fitted or top-dose-only effect, or another doubt; inactive means no such curve, though single readings can be large; an effect the other way counts as inactive or inconclusive.

Cc1ccc(CNc2ccc3c(c2)OCO3)cc1	Coupling enz -37, Tau fibril FP inconclusive, Tau ThT inhib inconclusive, KDM4E inh inconclusive, Tau fluor counter inconclusive
O=C1NN(c2ccccc2)C(=O)/C1=C\c1coc2ccc(O)cc2c1=O	Tau ThT inhib 14µM, Tau fluor counter inconclusive
COC(=O)C1=C(C(=O)OC)[C@@H]2Nc3ccccc3[C@@]23C[C@@H](C(=O)OC)N(S(=O)(=O)c2c(C)noc2C)C3=N1	none
CCCCS(=O)(=O)N1C2=NC(C(=O)OC)=C(C(=O)OC)[C@@H]3N(C)c4ccccc4[C@]23C[C@H]1C(=O)OC	none
CCCCC1=CC2=C(c3ccco3)C(=O)C(C)(OC(=O)c3ccc(OC)cc3)C(=O)C2=CN1Cc1ccccc1 (stereo unspecified)	Tau ThT inhib 13µM!, KDM4E inh 16µM!
CC(=O)OCC(NC(=O)C1CCCN1C(=O)OC(C)(C)C)C1OC(n2ccc(=O)[nH]c2=O)C(OC(C)=O)C1OC(C)=O (stereo unspecified)	none (no result: Tau fibril FP, Tau ThT inhib, KDM4E inh, Tau fluor counter)
Cc1ccc(C2=CC(C)(c3ccc(C)cc3)Nc3nc(C(F)(F)F)nn32)cc1 (stereo unspecified)	none
O=S(=O)(NNc1nccc(C(F)(F)F)n1)c1cccc(Cl)c1Cl	Tau fibril FP inconclusive, Tau ThT inhib 22µM
Cc1cc(/C=N/Nc2nc(N)ncc2[N+](=O)[O-])c(C)n1-c1ccccc1F	Tau ThT inhib 15.8µM
Oc1ccccc1/C=N/c1c(-c2ccco2)nc2ccccn12	Tau fibril FP inconclusive, Tau ThT inhib 22µM, KDM4E inh inconclusive, Tau fluor counter 22µM[quencher]
COc1cccc(OCCNc2cc(N3CCCCC3)ccc2[N+](=O)[O-])c1	Tau ThT inhib inconclusive, Tau fluor counter inconclusive
Cc1ccc(S(=O)(=O)Oc2ccc(/C=N/N=C3/NC(=O)C(CC(=O)O)S3)cc2)cc1 (stereo unspecified)	none
Cc1ccc(N=Nc2c(O)ccc3n[nH]nc23)cc1	Tau ThT inhib 3.55µM, Tau fluor counter inconclusive
O=C(CSc1nc(=O)[nH]c2c1CCCC2)NCc1ccc(Cl)cc1	none (no result: Coupling enz, KDM4E inh)
Nc1ccc2nc(-c3ccccn3)[nH]c2c1	Tau ThT inhib 25µM, KDM4E inh inconclusive, Tau fluor counter inconclusive
CCCCn1c(/N=C/c2c[nH]c3ccccc23)nc2ccccc21	Tau fibril FP inconclusive, Tau fluor counter 22µM[quencher] (no result: Coupling enz)
CC(C)C[C@H](NC(=O)[C@H](Cc1ccccc1)NC(=O)[C@@H]1CCCN1C(=O)[C@H](CC(=O)O)NC(=O)[C@@H]1CCC(=O)N1)C(=O)N[C@@H](CCCN=C(N)N)C(=O)N[C@@H](Cc1ccccc1)C(N)=O	none (no result: Tau fibril FP, Tau ThT inhib, KDM4E inh, Tau fluor counter)
CCCCn1c(O)c(/C=C2\C=NN=C2c2ccccc2)sc1=S	Tau fibril FP 11µM, Tau fluor counter inconclusive
COc1cc(/C=C/C(=O)N2CCC=CC2=O)cc(OC)c1OC	Tau fibril FP inconclusive, Tau ThT inhib 8.9µM
Cc1ccc(C=C2C(=O)c3ccccc3C2=O)s1	Tau ThT inhib 14µM
COC(=O)CCc1sc(NC2CCCCC2)nc1-c1ccc(OC)cc1	Tau ThT inhib inconclusive
Cc1sc(-c2ccncc2)nc1OC(=O)c1cc(Cl)cc(Cl)c1	Tau ThT inhib 28µM
O=C(O)c1ccccc1C(=O)c1ccc2c(c1)N(Cc1cccc(F)c1)C(=O)CO2	Coupling enz -42, KDM4E inh inconclusive
Cc1cccc(N=Nc2c(C)[nH]n(C(N)=S)c2=O)c1C	Tau ThT inhib 7.9µM
CCCCS(=O)(=O)N1CCc2nc(-c3ccccc3)c3c(c2C1)CO[C@@H](C)C3	none
COc1cccc(Cn2c(Oc3cc(C)cc(C)c3)nc3c2c(=O)n(C)c(=O)n3C)c1	none (no result: Coupling enz, KDM4E inh)
Cc1ccc(NC(=O)Cn2c(=O)n(Cc3nc(-c4ccccc4)no3)c(=O)c3cc4c(cc32)OCO4)cc1C	Tau fibril FP inconclusive (no result: Coupling enz, KDM4E inh)
Oc1ccc(C2C[C@H]3CC[C@@H]2C3)cc1O (stereo partly specified)	none (no result: Tau fibril FP, Tau ThT inhib, KDM4E inh, Tau fluor counter)
CC(=O)OCC1OC(C#Cc2ccc(Br)cc2)C=CC1OC(C)=O (stereo unspecified)	none (no result: KDM4E inh)
Cc1c(C(=O)N/N=C/c2ccc(-c3ccccc3[N+](=O)[O-])o2)sc(N)c1C#N	Coupling enz -33.4, Tau ThT inhib inconclusive, Tau fluor counter inconclusive
COc1ccc2nc(NC(C)=O)sc2c1	none
COc1ccc(Cl)cc1NC(=O)CCN1C(=O)c2ccccc2Sc2ncccc21	none (no result: Coupling enz, KDM4E inh)
O=C(Nc1ccccc1)/C(=C/c1ccccc1)c1ccccc1	Tau fibril FP 20µM, KDM4E inh 28µM, Tau fluor counter inconclusive
COc1ccccc1NS(=O)(=O)c1cccc(NC(=O)Nc2ccccc2)c1	Tau fibril FP inconclusive, Tau fluor counter inconclusive
CCCn1c(=O)c2sccc2n2c(CCCC(=O)Nc3cccc(CC)c3)nnc12	none (no result: Coupling enz, KDM4E inh)
O=C1NN(c2ccccc2)C(=O)/C1=C/c1coc2ccccc2c1=O	none
N=C1S/C(=C\c2ccc(-c3ccccc3C(=O)O)o2)C(=O)N1c1ccc2c(c1)OCO2	Tau ThT inhib 3.5µM, KDM4E inh 5.6µM
C[C@@H](C(=O)Nc1ccc2ccccc2c1)[C@H]1C[C@]1(C)[C@H](NS(=O)(=O)c1ccc2ccccc2c1)c1ccccc1	Tau fibril FP inconclusive, KDM4E inh inconclusive
O=C(N/N=C/c1ccc(O)c(O)c1O)/C(=C/c1ccc([N+](=O)[O-])cc1)NC(=O)c1ccccc1	Tau fibril FP 8.9µM, Tau ThT inhib 3.5µM, KDM4E inh 10µM, Tau fluor counter inconclusive
O=[N+]([O-])c1ccc(Oc2ccc(S(=O)(=O)Nc3ccccc3)cc2)cc1	Tau fluor counter inconclusive
O=C(Nc1ccccc1)Nc1ccc(Cl)c([N+](=O)[O-])c1	Tau fibril FP inconclusive, Tau ThT inhib inconclusive, Tau fluor counter 11µM[quencher]
Cc1cccc(OCC(=O)N(Cc2ccc(C(C)(C)C)cc2)Cc2ccco2)c1	Tau ThT inhib inconclusive (no result: Coupling enz, KDM4E inh)
CC(Cc1ccc(O)c(O)c1)(NN)C(=O)O (stereo unspecified)	Tau fibril FP inconclusive, Tau ThT inhib 14µM, KDM4E inh 2.2µM
CC(=O)Nc1ccc(S(=O)(=O)Oc2ccc(/C=C3\SC(N)=NC3=O)cc2)cc1	Tau fibril FP 25µM
COC(=O)c1cc(NC(=O)c2cc(-c3ccc(C(F)(F)F)cc3)oc2C(F)(F)F)ccc1N1CCOCC1	KDM4E inh inconclusive, Tau fluor counter 1µM[quencher] (no result: Tau ThT inhib)
O=C(Nc1ccc(-c2csc(Nc3ccccc3)n2)cc1)c1ccccc1	none (no result: Tau fibril FP, Tau ThT inhib, KDM4E inh, Tau fluor counter)
Cc1ccc(NC(=O)c2ccc(NC(=O)N3CCSc4ncccc43)cc2)c(Cl)c1	none (no result: Coupling enz, KDM4E inh)
C=CCCC(=O)Nc1nc(C)c(-c2csc(Nc3ccc(Cl)cc3Cl)n2)s1	Tau ThT inhib 7.9µM, Tau fluor counter 14µM[quencher]
Cc1ccc(Nc2nc(N)c([N+](=O)[O-])c(NCc3ccccc3)n2)cc1	Tau fibril FP inconclusive, Tau ThT inhib inconclusive, Tau fluor counter inconclusive

Bioassay records: PubChem BioAssay, National Center for Advancing Translational Sciences (NCATS)
